Among the data in PubChem BioAssay (NCI) are growth values, retold here.

This is part of a sample that, as a whole, favours compounds with a hit. Of some 83,000 tested, about 20% had one in any assay.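 Percent growth is the endpoint: 0 to 100 indicates growth inhibition (40 means 60% inhibition), 0 means no net growth, and negative values indicate cell death.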 A number with no mark means an inactive call. Activity calls are given as the source filed them. How the source made its calls: active means growth percent below 10; inactive means the rest.

For the assay, the system named is HL-60(TB) leukemia. Kind of assay: NCI-60 one-dose screen, 48 h (100 = growth as untreated, 0 = no growth, -100 = all killed). Particulars: 10 µM unless noted.
For the molecule `Oc1cccc2c1NCCC2`, the growth is 7.84% (active). Turning to `CC[C@H](C)[C@H](NC(=O)[C@H](CCCNC(=N)N)NC(=O)[C@H](Cc1c[nH]c2ccccc12)NC(=O)[C@@H](NC(=O)[C@H](CCCCN)NC(=O)[C@H](CCCCN)NC(=O)[C@@H](NC(=O)[C@@H](NC(=O)[C@@H](NC(=O)[C@H](CCCCN)NC(=O)[C@H](Cc1ccccc1)NC(=O)[C@H](CCCCN)NC(=O)[C@H](CCCCN)NC(=O)[C@H](Cc1ccccc1)NC(=O)[C@@H](NC(=O)[C@@H](N)CCCCN)[C@@H](C)CC)[C@@H](C)O)[C@@H](C)CC)[C@@H](C)CC)C(C)C)C(=O)N[C@@H](Cc1ccccc1)C(=O)NCC(=O)N[C@@H](CCCNC(=N)N)C(=O)N[C@@H](Cc1ccccc1)C(N)=O`, the growth was 14.9%. As to `O=C(Nc1ccc(-n2cc(-c3ccncc3)c(-c3ccc(O)c(Cl)c3)n2)cc1)c1cc(Cl)cc(Cl)c1`, the growth was 28.1%. For the molecule `CCCCN(CCCC)CCCN=c1nc2c(c(N)n1-c1ccccc1)c(=S)n(-c1ccccc1)c(=S)n2-c1ccccc1`, the growth was -74.8% (active). To `S=c1[nH]ccn1-c1c(Cl)cccc1Cl` belongs 93.5%; to `COC(=O)CC/C(C)=N\Nc1ccc([N+](=O)[O-])cc1`, 24.5%; to `CC(=O)Oc1c(Cl)cccc1-c1ccccc1`, 99.6%. In the case of `Nc1ccn(C2OC(CO)C(O)C2F)c(=O)n1` (stereo unspecified), the growth was 105%. To `CC1(C)CC[C@]2(C(=O)O)CC[C@]3(C)C(=CC[C@@H]4[C@@]5(C)C/C(=C/c6ccco6)C(=O)C(C)(C)[C@@H]5CC[C@]43C)[C@@H]2C1` belongs -16.4% [100 µM] (active); to `COc1cc(/C=C2\CN(C(=O)OC(C)(C)C)C/C(=C\c3ccc(O)c(OC)c3)C2=O)ccc1O`, 97.1%. Take `CCCCC(O)(c1ccc(Cl)cc1)C(CN1CCOCC1)c1ccc(Cl)cc1` (stereo unspecified): the growth was 53.6%. For the molecule `COc1ccc2cc(C3=CC(=O)CCC3)ccc2c1`, the growth was 89.7%. Take `C=C(C)[C@@H]1CC[C@]2(C(=O)NCC(=O)O)CC[C@]3(C)[C@H](CC[C@@H]4[C@@]5(C)Cc6c([nH]c7ccccc67)C(C)(C)[C@@H]5CC[C@]43C)[C@@H]12`: the growth was 101%. Regarding `CC(=O)n1cc(-c2c[nH]c3ccccc23)c(-c2ccc(Cl)cc2)n1`, the growth is 135%. For the molecule `COc1nc2c(cc1S(=O)(=O)c1ccccc1)CCc1c-2cnn1Cc1ccccc1`, the growth was 26.1%. `C=C(C)[C@@H]1CC[C@]2(C(=O)NCCCN(CCC#N)CCC#N)CC[C@]3(C)[C@H](CC[C@@H]4[C@@]5(C)CCC(=O)C(C)(C)[C@@H]5CC[C@]43C)[C@@H]12`: the growth was 100%. For `O=C(Nc1ccc([N+](=O)[O-])cc1)c1cc2ccccc2cc1O`, the growth is -16.7% (active). With `Cc1ccccc1N1CCN(C(=S)c2ccccc2)CC1`, the growth was 108%. As for `COc1ccc2cc(-c3nc4ccc(C)cn4c3NCc3ccco3)c(=O)[nH]c2c1`, the growth was 67.5%.

As to `CCN(CC)CCNc1ccc([N+](=O)[O-])c2sc3cc(Cl)ccc3c(=O)c12`, the growth was 54.7%. Take `O=C(Nc1ccccc1)OCC1OCOC(COC(=O)Nc2ccccc2)C1OC(=O)Nc1ccccc1` (stereo unspecified): the growth is 122%. In the case of `N#Cc1cncc(-c2ccc3ncnc(Nc4cccc(Cl)c4)c3c2)c1`, the growth is 97.2%. To `Cn1ccnc1C(=O)/C=C/c1ccc(CC(=O)Nc2cc(C(F)(F)F)cc(C(F)(F)F)c2)cc1` belongs 16.1%. Regarding `COc1ccc2nc(-c3ccc(Cl)cc3)cc(-c3nnc(SCC(=O)Nc4ccc(C(C)=O)cc4)n3-c3ccccc3)c2c1`, the growth was 99.3%. `CC(=O)Nc1ccc2c(c1)Cc1c(F)c(F)c(F)c(F)c1-2`: the growth is 65.5%.

As for `COc1cc(OC)c(/C=C/C(=O)c2ccc(Nc3ncnc4ccccc34)cc2)c(OC)c1`, the growth was 2.85% (active). `Cn1c(COC(=O)N2CCCCC2)nc2c(N3CCOCC3)nc(-c3ccccc3)nc21`: the growth is -28% (active). To `CS(=O)(=O)Nc1cc(-c2ccc3ncnc(Nc4ccc(F)c(Cl)c4)c3c2)cnc1Cl` belongs 1.75% (active). `O=C1c2c(c3c4ccccc4[nH]c3c3ccc4ccccc4c23)C(=O)N1CCN1CCOCC1`: the growth is 53.6%. Turning to `O=C(O)CC(C(=O)O)/C(=C\c1ccccc1)c1ccccc1` (stereo unspecified), the growth was 107%. As for `CCCCN(C=S)CCCC`, the figure is 104%.
